Among all 310,000 compounds or so, about 14,000 (4.5%) showed an effect of 50% or more. The effect is printed as a negative number. The list comes from a sample in which strong results are over-represented; it also holds similar structures and randomly drawn compounds.
The molecules below were run against human ether-à-go-go-related gene (hERG) potassium channel (human, UniProt Q12809) (assay: primary screen, population patch clamp on CHO cells stably expressing hERG; higher = less effect of the substance).
human ether-à-go-go-related gene (hERG) potassium channel, sequence (Q12809 whole entry, looked up): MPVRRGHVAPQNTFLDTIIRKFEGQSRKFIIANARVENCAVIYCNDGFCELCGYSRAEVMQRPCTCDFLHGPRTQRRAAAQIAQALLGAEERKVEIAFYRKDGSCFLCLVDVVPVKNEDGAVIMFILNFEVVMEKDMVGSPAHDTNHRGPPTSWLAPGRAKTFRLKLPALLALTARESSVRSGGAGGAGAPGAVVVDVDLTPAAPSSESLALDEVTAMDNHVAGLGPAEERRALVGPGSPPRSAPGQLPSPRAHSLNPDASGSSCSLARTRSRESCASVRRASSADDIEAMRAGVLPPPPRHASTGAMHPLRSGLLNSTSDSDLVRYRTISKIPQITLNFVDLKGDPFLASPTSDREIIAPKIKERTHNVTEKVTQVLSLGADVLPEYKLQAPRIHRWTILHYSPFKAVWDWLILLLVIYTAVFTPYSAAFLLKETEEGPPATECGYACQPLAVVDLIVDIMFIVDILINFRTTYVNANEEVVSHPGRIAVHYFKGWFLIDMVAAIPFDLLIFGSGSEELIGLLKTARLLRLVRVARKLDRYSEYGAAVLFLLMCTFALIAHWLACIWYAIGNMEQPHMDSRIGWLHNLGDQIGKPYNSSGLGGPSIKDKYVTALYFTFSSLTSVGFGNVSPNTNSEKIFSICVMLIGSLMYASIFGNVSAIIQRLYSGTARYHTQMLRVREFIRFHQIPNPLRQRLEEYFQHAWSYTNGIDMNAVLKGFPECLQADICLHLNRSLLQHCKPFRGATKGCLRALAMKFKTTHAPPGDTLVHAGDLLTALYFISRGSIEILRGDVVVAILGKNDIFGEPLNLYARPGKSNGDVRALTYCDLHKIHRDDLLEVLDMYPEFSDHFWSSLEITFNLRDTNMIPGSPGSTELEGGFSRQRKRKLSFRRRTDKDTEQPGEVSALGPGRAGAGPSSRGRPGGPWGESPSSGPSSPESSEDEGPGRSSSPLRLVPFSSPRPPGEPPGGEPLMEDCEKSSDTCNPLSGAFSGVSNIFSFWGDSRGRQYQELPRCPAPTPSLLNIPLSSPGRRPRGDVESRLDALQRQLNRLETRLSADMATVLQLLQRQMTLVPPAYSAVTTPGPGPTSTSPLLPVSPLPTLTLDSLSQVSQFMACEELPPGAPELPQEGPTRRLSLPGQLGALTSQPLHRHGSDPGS
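Note: peak tail current of the secondary pulse compared with the same well before compound.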

| Structure (SMILES) | hERG current change (%, negative = inhibition) at 10uM |
| --- | --- |
| Cn1c(CNC(=O)c2ccc(Cl)cc2)nnc1SCC(=O)N1CCOCC1 | 15.4% |
| CC(=O)Oc1ccc2oc(C)c(C(=O)N3CCOCC3)c2c1 | -8.91% |
| C/C(CC(=O)N1CCCC1)=N\NC(=O)c1cc2ccccc2cc1O | 4.98% |
| CC(C)CCN1C(=O)c2ccc(C(=O)OCC(=O)N(C)C3CCS(=O)(=O)C3)cc2C1=O (centres unmarked) | -8.41% |
| CC(C)Oc1ccc(CN2CCC(n3nccc3NC(=O)C3CC3)CC2)cc1 | -79.4% |
| O=C(c1ccccc1F)N1CCN(c2ccc([N+](=O)[O-])cc2-n2cccc2)CC1 | -23.1% |
| O=C(CSc1nc2cc(Cl)c(Cl)cc2[nH]1)c1ccc2c(c1)OCO2 | 7.8% |
| O=C(c1ccc(F)cc1)N1CCN(c2ccc([N+](=O)[O-])c(N3CCCCC3)c2)CC1 | -15.3% |
| COc1cc(Br)c(C2C(C#N)=C(N)Oc3n[nH]c(-c4cccnc4)c32)cc1OC (centres unmarked) | 6.8% |
| O=C(CCC(=O)Nc1ccc(F)cc1)N/N=C/c1cccnc1 | 17.8% |
| COCCN=c1scc(-c2ccc3c(c2)NC(=O)CO3)n1/N=C(\C)c1ccc(O)cc1 | -8.23% |
| Cc1ccc(C(=O)N/C(=C\c2sccc2C)C(=O)NCc2ccncc2)cc1 | -30.5% |
| Cc1nc2c(-c3ccc(F)cc3)c(C)nn2c(C)c1CCC(=O)NC(C)CCc1ccco1 (centres unmarked) | -68.8% |
| CSc1cccc(CN2CCC(CO)(Cc3ccccc3)CC2)c1 | -44.8% |
| Cn1c(=O)c2c(ncn2CC(=O)OCC(=O)NC(c2ccccc2)c2ccccc2)n(C)c1=O | -2.22% |
| Cl.OCCNCc1cccc(OCc2ccccc2Cl)c1 | -17.6% |
| CCOC(=O)CC(NC(=O)c1cc2cc(Br)ccc2oc1=O)c1cccc([N+](=O)[O-])c1 (centres unmarked) | -27.5% |
| Cc1ccccc1Nc1nc(N)nc(CN2CCN(C(=O)c3ccccc3)CC2)n1 | -37.9% |
| COc1ccc(-c2nn(CCC#N)cc2C(=O)Nc2ccccc2Br)cc1[N+](=O)[O-] | -39.6% |
| CCCCn1nc(C(=O)Nc2cc(C(F)(F)F)ccc2N2CCOCC2)ccc1=O | -83.7% |
| O=C(OCCOc1cccc(Cl)c1)c1cc(S(=O)(=O)N2CCOCC2)ccc1F | -14% |
| O=C(CCl)N1N=C(c2ccco2)CC1c1ccco1 (centres unmarked) | 14% |
| Cc1c(C(=O)NC2CCN(Cc3ccccc3)C2)oc2ccc(Br)cc12 (centres unmarked) | -61.8% |
